Several values for one entry are separate records, joined by “and”; a condition that tells them apart may be missing. Equal entries are not always repeated. Records with an inconclusive call do not appear. Where a structure was tested more than once in an assay, its records may differ in their call. Activity calls are given as the source filed them. How the source made its calls, unless noted: active means hit-call score of the fitted dose curve at least 0.9, where 1 is the maximum; inactive means score below 0.9.
What was measured:
[1] = ATG_PBREM_CIS: Attagene CIS-FACTORIAL HepG2 Assay for human Phenobarbital-responsive Enhancer Module (PBREM) (AID 2282955); settings: HepG2 PBREM cis-reporter, Attagene multiplexed transcription; actives raise or lower the signal
In short: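 Endogenous transcription factors in human liver HepG2 cells drive a PBREM cis-element reporter, whose transcript level after 24 h treatment is quantified by RT-PCR with capillary electrophoresis; activity fitted in both directions against DMSO.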

[2] = target: Paired box protein Pax-6 (Homo sapiens) (UniProt P26367); test: ATG_Pax6_CIS: Attagene CIS-FACTORIAL HepG2 Assay for human Paired Box 6 (PAX6) (AID 2282956); settings: HepG2 CIS-FACTORIAL PAX6 reporter transcription, RNA readout; actives raise or lower the signal
Paired box protein Pax-6 (Homo sapiens), sequence (P26367 whole entry, looked up): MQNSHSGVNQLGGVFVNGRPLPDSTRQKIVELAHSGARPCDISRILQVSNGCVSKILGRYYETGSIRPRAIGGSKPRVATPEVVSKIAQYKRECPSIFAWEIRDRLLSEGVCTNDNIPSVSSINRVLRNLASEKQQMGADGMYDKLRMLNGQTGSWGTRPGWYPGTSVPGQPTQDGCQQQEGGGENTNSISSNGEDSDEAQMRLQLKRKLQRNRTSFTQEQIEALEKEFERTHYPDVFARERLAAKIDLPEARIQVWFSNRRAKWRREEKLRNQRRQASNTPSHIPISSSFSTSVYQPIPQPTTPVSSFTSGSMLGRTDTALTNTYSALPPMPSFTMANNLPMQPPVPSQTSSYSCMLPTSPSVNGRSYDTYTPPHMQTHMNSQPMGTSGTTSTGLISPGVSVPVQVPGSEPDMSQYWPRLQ
In short: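 Fluorescent RT-PCR products separated by capillary electrophoresis report PAX6-linked promoter mRNA in HepG2 cells 24 h post-dose. Curves fitted bidirectionally, DMSO as negative control.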

[3] = ATG_RORE_CIS: Attagene CIS-FACTORIAL HepG2 Assay for human RAR-related Orphan Receptor Element (RORE) (AID 2282959); settings: HepG2 Attagene cis-factorial RORE reporter, mRNA; actives raise or lower the signal
In short: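 Transient MRTU transfection of human HepG2 liver cells (FuGene 6); 24 h compound exposure; TriZol RNA, oligo(dT) RT, PCR, FAM labeling, HpaI cut, CE fragment analysis. DMSO = negative control/baseline.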

[4] = ATG_Sox_CIS: Attagene CIS-FACTORIAL HepG2 Assay for human SRY-box transcription factor (SOX) (AID 2282960); settings: HepG2 Attagene cis-factorial SOX reporter, mRNA; actives raise or lower the signal
In short: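 Endogenous factor activity in human liver HepG2 cells carrying transfected cis-regulated reporter units. RNA taken 24 h post-dose, reverse-transcribed, PCR-amplified and sized by capillary electrophoresis. Gain or loss of signal fitted relative to DMSO.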

[5] = target: Transcription factor Sp1 (Homo sapiens) (UniProt P08047); test: ATG_Sp1_CIS: Attagene CIS-FACTORIAL HepG2 Assay for human Specificity Protein 1 (Sp1) (AID 2282961); settings: HepG2 Sp1 cis-reporter transcription, actives raise or lower the signal
Transcription factor Sp1 (Homo sapiens), sequence (P08047 whole entry, looked up): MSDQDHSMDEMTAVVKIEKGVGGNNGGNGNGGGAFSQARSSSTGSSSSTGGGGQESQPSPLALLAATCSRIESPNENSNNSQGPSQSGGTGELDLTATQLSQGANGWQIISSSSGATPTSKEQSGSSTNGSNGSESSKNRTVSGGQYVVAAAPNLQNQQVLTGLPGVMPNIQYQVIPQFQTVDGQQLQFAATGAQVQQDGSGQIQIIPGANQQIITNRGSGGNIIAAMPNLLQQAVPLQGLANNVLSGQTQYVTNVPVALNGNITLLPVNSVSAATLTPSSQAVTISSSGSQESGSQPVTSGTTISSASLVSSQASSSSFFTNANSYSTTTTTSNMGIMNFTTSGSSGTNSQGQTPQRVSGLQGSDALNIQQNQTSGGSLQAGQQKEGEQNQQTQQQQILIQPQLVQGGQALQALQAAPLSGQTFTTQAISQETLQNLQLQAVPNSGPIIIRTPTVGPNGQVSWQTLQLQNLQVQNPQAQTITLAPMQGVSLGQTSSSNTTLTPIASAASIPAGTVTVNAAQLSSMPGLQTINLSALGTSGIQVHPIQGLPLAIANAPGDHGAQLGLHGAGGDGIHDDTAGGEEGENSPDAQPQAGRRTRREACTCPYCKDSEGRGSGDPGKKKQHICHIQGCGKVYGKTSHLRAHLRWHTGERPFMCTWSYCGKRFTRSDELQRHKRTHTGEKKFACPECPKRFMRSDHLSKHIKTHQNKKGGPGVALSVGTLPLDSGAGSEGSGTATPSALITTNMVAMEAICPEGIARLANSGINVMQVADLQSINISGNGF
In short: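 Transient MRTU-transfected HepG2, 24 h compound exposure. Total RNA → oligo(dT) RT → PCR of reporter → 6-FAM primer extension → HpaI digest → CE. Endpoint fitted both directions vs DMSO.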

[6] = ATG_SREBP_CIS: Attagene CIS-FACTORIAL HepG2 Assay for human Sterol Regulatory Element Binding (SREBP) (AID 2282962); settings: HepG2 Attagene cis-factorial SREBP reporter, mRNA; actives raise or lower the signal
In short: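 Endogenous factor activity is measured in HepG2 through multiplexed reporter units under cis-element control. Following a 24 h incubation, reporter transcripts are reverse-transcribed, PCR-amplified and sized by capillary electrophoresis; activity is fitted in both directions relative to DMSO.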

[7] = target: Signal transducer and activator of transcription 3 (Homo sapiens) (UniProt P40763); test: ATG_STAT3_CIS: Attagene CIS-FACTORIAL HepG2 Assay for human Signal Transducer and Activator of Transcription 3 (STAT3) (AID 2282963); settings: HepG2, Attagene cis-factorial STAT3 reporter transcription; actives raise or lower the signal
Signal transducer and activator of transcription 3 (Homo sapiens), sequence (P40763 whole entry, looked up): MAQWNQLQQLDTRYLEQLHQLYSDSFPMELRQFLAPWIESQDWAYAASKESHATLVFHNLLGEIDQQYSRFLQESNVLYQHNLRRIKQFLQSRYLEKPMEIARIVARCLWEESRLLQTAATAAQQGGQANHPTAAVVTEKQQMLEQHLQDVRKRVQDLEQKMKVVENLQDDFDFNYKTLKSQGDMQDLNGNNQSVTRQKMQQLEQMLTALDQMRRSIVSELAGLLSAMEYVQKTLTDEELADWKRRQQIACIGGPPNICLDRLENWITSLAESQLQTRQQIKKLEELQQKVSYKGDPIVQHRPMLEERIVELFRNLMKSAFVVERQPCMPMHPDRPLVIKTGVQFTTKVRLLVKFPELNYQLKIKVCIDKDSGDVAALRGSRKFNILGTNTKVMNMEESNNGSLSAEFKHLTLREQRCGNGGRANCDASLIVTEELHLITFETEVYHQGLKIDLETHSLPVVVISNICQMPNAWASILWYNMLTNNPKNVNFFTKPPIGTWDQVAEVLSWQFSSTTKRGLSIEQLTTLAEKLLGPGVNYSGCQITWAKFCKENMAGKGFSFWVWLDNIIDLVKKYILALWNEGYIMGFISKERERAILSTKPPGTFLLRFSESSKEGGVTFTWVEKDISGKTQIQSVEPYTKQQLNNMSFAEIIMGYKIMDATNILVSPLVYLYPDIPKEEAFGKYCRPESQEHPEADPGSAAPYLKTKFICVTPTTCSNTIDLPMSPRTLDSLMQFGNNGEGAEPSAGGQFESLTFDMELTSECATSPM
In short: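 HepG2, MRTU-transfected, 24 h dosing. RNA → RT → PCR → FAM label → HpaI → CE. Bidirectional fit vs DMSO.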

[8] = ATG_TA_CIS: Attagene CIS-FACTORIAL HepG2 Assay for human TA Basal Promoter (AID 2282964); settings: HepG2 Attagene CIS-factorial TA basal promoter reporter; actives raise or lower the signal
In short: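 Background-control readout: TA basal promoter reporter mRNA, fitted in both directions relative to DMSO. Measured by RT-PCR and capillary electrophoresis 24 hours after treating HepG2 human liver cells transiently carrying multiplexed cis-regulated reporter constructs.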

[9] = ATG_TCF_b_cat_CIS: Attagene CIS-FACTORIAL HepG2 Assay for human T-Cell-Factor with beta-catenin (TCF/b-cat) (AID 2282965); settings: HepG2 TCF/beta-catenin cis-reporter transcription, actives raise or lower the signal
In short: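 Using capillary electrophoresis as the read-out, labelled reporter cDNA fragments from transiently transfected HepG2 were sized and quantified. Exposure lasted 24 hours; activity in either direction was referenced to DMSO.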

[10] = ATG_TAL_CIS: Attagene CIS-FACTORIAL HepG2 Assay for human TAL Basal Promoter (AID 2282966); settings: HepG2 Attagene cis-factorial TAL promoter reporter; actives raise or lower the signal;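 further: background control endpoint measuring basal TAL promoter reporter mRNA not a specific factor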
In short: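 Transiently transfected HepG2 (cis-regulated reporter units), 24 h treatment, mRNA read by fluorescent CE after RT-PCR; bidirectional fit, DMSO baseline.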

[11] = ATG_TGFb_CIS: Attagene CIS-FACTORIAL HepG2 Assay for human Transforming Growth Factor (TGF) (AID 2282967); settings: HepG2 Attagene CIS TGFb reporter, mRNA transcription; actives raise or lower the signal
In short: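 Endogenous TGFB1-linked transcription factor activity read as reporter mRNA via RT-PCR and capillary electrophoresis, 24 h after dosing transiently transfected HepG2 cells. Gain or loss of signal fitted relative to DMSO.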

[12] = ATG_VDRE_CIS: Attagene CIS-FACTORIAL HepG2 Assay for human Vitamin D Receptor Element (VDRE) (AID 2282968); settings: HepG2 VDRE cis-reporter transcription, actives raise or lower the signal
In short: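 Steps: transfect HepG2 with multiple reporter transcription units; dose chemicals 24 h; isolate RNA; RT-PCR; label with 6-FAM primer extension; HpaI digest; capillary electrophoresis. Curves fitted both directions against DMSO.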

[13] = target: Nuclear receptor subfamily 1 group I member 3 (Homo sapiens) (UniProt Q14994); test: ATG_CAR_TRANS: Attagene TRANS-FACTORIAL HepG2 Assay for human Constitutive Androstane Receptor (CAR) (AID 2282969; active means hit-call score of the fitted dose curve at least 0.9, where 1 is the maximum;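 further: activators raise reporter mRNA above DMSO so AC50 marks induction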); settings: HepG2 Attagene TRANS-FACTORIAL CAR reporter
Nuclear receptor subfamily 1 group I member 3 (Homo sapiens), sequence (Q14994 whole entry, looked up, the tested form may be a part): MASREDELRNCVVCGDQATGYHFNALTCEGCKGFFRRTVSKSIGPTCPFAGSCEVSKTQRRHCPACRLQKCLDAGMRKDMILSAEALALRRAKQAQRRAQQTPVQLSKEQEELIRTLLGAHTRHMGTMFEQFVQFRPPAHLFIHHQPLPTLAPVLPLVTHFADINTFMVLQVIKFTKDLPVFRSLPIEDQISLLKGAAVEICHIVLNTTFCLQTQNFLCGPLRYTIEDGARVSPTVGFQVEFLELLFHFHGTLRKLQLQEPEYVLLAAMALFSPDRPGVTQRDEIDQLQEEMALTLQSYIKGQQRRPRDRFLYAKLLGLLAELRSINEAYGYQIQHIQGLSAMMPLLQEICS
In short: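 Steps: transient transfection of HepG2 with multiple GAL4-UAS reporter units; 24 h compound incubation; RNA isolation, RT-PCR, 6-FAM primer extension, HpaI digest; capillary electrophoresis. Gain-of-signal relative to DMSO negative control.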

[14] = target: Estrogen receptor (Homo sapiens) (UniProt P03372); test: ATG_ERa_TRANS: Attagene TRANS-FACTORIAL HepG2 Assay for human Estrogen Receptor alpha (ERa) (AID 2282970; active means hit-call score of the fitted dose curve at least 0.9, where 1 is the maximum); settings: HepG2 Attagene TRANS ERa GAL4 reporter, mRNA
Estrogen receptor (Homo sapiens), sequence (P03372 whole entry, looked up, the tested form may be a part): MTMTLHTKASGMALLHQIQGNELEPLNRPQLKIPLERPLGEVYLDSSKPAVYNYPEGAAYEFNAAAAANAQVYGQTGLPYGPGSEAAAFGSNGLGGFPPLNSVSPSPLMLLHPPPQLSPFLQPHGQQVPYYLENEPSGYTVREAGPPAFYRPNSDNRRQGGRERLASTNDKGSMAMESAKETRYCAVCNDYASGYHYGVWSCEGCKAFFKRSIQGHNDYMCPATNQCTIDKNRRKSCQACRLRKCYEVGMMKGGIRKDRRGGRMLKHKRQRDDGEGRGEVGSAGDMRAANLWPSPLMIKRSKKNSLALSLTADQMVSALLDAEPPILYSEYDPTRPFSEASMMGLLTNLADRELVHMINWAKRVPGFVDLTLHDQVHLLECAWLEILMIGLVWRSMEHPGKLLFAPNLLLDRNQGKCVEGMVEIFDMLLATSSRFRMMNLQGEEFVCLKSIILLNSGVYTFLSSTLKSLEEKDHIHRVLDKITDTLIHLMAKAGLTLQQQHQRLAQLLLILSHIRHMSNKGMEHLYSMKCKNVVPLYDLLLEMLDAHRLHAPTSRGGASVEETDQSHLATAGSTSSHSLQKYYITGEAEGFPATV
In short: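 One of 30 multiplexed endpoints from a HepG2 TRANS system, this one reports ERa-Gal4-driven reporter mRNA. Transcripts were quantified 24 hours post-dosing by fluorescent RT-PCR and capillary electrophoresis, with activity scored as induction over DMSO.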

[15] = target: Steroid hormone receptor ERR1 (Homo sapiens) (UniProt P11474); test: ATG_ERRa_TRANS: Attagene TRANS-FACTORIAL HepG2 Assay for human Estrogen-Related Receptor alpha (ERRa) (AID 2282971; active means hit-call score of the fitted dose curve at least 0.9, where 1 is the maximum); settings: HepG2 Attagene TRANS reporter, ERRa transactivation
Steroid hormone receptor ERR1 (Homo sapiens), sequence (P11474 whole entry, looked up, the tested form may be a part): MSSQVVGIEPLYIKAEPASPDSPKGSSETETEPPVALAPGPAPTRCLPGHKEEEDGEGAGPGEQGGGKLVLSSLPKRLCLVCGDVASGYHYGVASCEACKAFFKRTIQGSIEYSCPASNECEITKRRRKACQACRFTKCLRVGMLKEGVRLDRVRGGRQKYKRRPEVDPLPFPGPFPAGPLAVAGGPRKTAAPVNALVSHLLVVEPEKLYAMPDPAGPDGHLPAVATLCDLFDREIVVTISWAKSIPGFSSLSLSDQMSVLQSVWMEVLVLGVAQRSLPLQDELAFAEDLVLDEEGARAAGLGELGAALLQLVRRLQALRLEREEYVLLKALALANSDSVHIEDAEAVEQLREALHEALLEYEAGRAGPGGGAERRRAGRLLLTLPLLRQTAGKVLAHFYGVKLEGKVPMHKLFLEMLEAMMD
In short: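 HepG2 cells transiently transfected with multiplexed GAL4-UAS reporter units reading chimeric ERRa-Gal4 activity; 24 h compound exposure. Reporter mRNA measured by RT-PCR, 6-FAM labelling, HpaI digest and capillary electrophoresis; gain of signal fitted versus DMSO baseline.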

[16] = ATG_M_19_TRANS: Attagene TRANS-FACTORIAL HepG2 Assay for M19 Transcription Factor (Internal Marker) (AID 2282974; active means hit-call score of the fitted dose curve at least 0.9, where 1 is the maximum); settings: HepG2 Attagene TRANS-FACTORIAL M19 internal marker reporter
In short: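 Fluorescence of 6-FAM-labelled reporter cDNA fragments, separated by capillary electrophoresis, served as the readout. These derived from HepG2 cells carrying transfected GAL4-UAS reporter units after 24 h dosing, with DMSO as negative control.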

[17] = ATG_GAL4_TRANS: Attagene TRANS-FACTORIAL HepG2 Assay for GAL4 (Internal Marker) (AID 2282976; active means hit-call score of the fitted dose curve at least 0.9, where 1 is the maximum); settings: HepG2 Attagene TRANS GAL4 internal marker reporter
In short: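 HepG2 cells transiently transfected with multiplexed GAL4-UAS reporter constructs were dosed for 24 h. Reporter mRNA was measured by RT-PCR, 6-FAM primer extension, HpaI digestion and capillary electrophoresis, and gain of signal was fitted relative to DMSO.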

[18] = ATG_PPRE_CIS: Attagene CIS-FACTORIAL HepG2 Assay for human Peroxisome Proliferator-activated Response Element (PPRE) (AID 2282958); settings: HepG2 PPRE cis-element reporter, Attagene transcription factor profiling; actives raise or lower the signal
In short: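 HepG2, transient MRTU transfection (cis promoter elements, endogenous TFs). 24 h dosing. RNA → oligo(dT) RT → PCR → 6-FAM primer extension → HpaI digest → CE. Bidirectional fit vs DMSO.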

[19] = target: X-box-binding protein 1 (Homo sapiens) (UniProt P17861); test: ATG_Xbp1_CIS: Attagene CIS-FACTORIAL HepG2 Assay for human X-box Binding Protein 1 (XBP1) (AID 2282972); settings: HepG2 XBP1 cis-element reporter, Attagene multiplex; actives raise or lower the signal
X-box-binding protein 1 (Homo sapiens), sequence (P17861 whole entry, looked up): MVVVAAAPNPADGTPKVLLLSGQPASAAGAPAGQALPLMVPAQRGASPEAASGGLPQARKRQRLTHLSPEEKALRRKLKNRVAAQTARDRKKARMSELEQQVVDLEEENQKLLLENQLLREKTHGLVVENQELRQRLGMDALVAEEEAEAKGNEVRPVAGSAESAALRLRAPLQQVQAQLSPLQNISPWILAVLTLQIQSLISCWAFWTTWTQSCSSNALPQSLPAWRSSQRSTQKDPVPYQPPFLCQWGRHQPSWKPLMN
In short: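 Multiplexed cis-reporter readout in transfected HepG2 liver cells. Exposure lasted 24 hours. Activity in either direction was fitted against DMSO as negative control and baseline.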

[20] = ATG_PXRE_CIS: Attagene CIS-FACTORIAL HepG2 Assay for human Pregnane X Receptor Element (PXRE) (AID 2282957); settings: HepG2 Attagene CIS-FACTORIAL PXRE reporter, mRNA; actives raise or lower the signal
In short: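 Fluorescent capillary electrophoresis of amplified reporter cDNA gave the signal, collected 24 h after dosing HepG2 cells that held transfected cis-element reporter constructs.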

Measured: AC50

O=C(O)c1ccccc1O
not listed: [18] | [19] | [20]
inactive: all other assays above

C=C(C)C(=O)OCCOCCOC(=O)C(=C)C
not listed: [3] | [8] | [11] | [13] | [14] | [15] | [16] | [20]
inactive: all other assays above

CC/C=C\C#N
not listed: [12] | [15] | [17] | [18] | [20]
inactive: all other assays above

Nc1ccc(N)c([N+](=O)[O-])c1
active: [14] 37.8 µM [middle of 5 runs]
not listed: [3] | [9] | [10] | [12] | [15] | [16] | [18] | [19]
inactive: all other assays above

C=CCOC(=O)/C=C\C(=O)OCC=C
active: [2] 26 µM | [4] 27.6 µM | [9] 15.1 µM | [12] 27 µM | [19] 26.5 µM
not listed: [3] | [15] | [17] | [20]
inactive: all other assays above

COc1ccccc1O
not listed: [9] | [13] | [15] | [16] | [18] | [20]
inactive: all other assays above

C/C=C(\C)C(=O)OC/C=C(\C)CCC=C(C)C
active: [18] 39.6 µM | [6] 61.3 µM
not listed: [1] | [13] | [15] | [16] | [17]
inactive: all other assays above

CCCCCCCCCCCCOC(C)=O
not listed: [1] | [13] | [15]
inactive: all other assays above

CCCCCCC(O)CCOC(C)=O (stereo not drawn)
active: [20] 18.6 µM
not listed: [1] | [13] | [16]
inactive: all other assays above

CCC=C(C)C=O
active: [11] 0.643 µM | [14] 15.3 µM
not listed: [3] | [8] | [20]
inactive: all other assays above

C=CCOCC(O)CO (stereo not drawn)
not listed: [3] | [13] | [14] | [15] | [16] | [18] | [20]
inactive: all other assays above

C#C[C@]1(O)CC[C@H]2[C@@H]3CCc4cc(O)ccc4[C@H]3CC[C@@]21C
active: [20] 3.19 µM [middle of 4 runs] | [4] 130 µM and 54.9 µM | [5] 169 µM and 44.8 µM | [7] 68 µM and 155 µM | [8] 132 µM | [9] 19.2 µM and 19.8 µM | [11] 100 µM | [19] 59.6 µM [middle of 4 runs]
inactive: [2] | [20] | [4] | [5] | [6] | [7] | [8] | [9] | [11] | [19] | [16] | [17]

CC(C)CCCC(C)(C)O
not listed: [3] | [14] | [15] | [20]
inactive: all other assays above

O=Cc1ccccc1O
active: [3] 76.3 µM
not listed: [8] | [14] | [15] | [17] | [19] | [20]
inactive: all other assays above

c1coc(CNc2ncnc3nc[nH]c23)c1
not listed: [3] | [9] | [13] | [15] | [16] | [17] | [20]
inactive: all other assays above

CCC(=O)OC(C)(C)C1CC=C(C)CC1 (stereo not drawn)
active: [14] 78.3 µM
not listed: [11] | [12] | [15] | [16] | [20]
inactive: all other assays above

CC(O)CNCC(C)O (stereo not drawn)
not listed: [14] | [15] | [16] | [19] | [20]
inactive: all other assays above

CC(O)COCC(C)O (stereo not drawn)
not listed: [1] | [13] | [15] | [16] | [19]
inactive: all other assays above
